# Sampled rows, rich in hits. Any-hit rate of the full collection: about 3.8%.
# 697 NFkB inh – inhibitors of the PMA/ionomycin-induced NF-kB reporter in 697 B cells; 697 B-cell NF-kB luciferase reporter, 16 h; inhibition, % at 4 µM; actives 0.33% (n = 330,000); AID 435022; in the data active means inhibition above about 35%
# Gli-Sufu antag – blocks Gli-Sufu signaling in a luciferase reporter; inhibition, % at 5 µM; actives 0.74% (n = 340,000); Sufu-KO-LIGHT fibroblasts, Gli luciferase reporter luminescence; AID 588413;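 active means inhibition above about 55%, limit read from the data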
# Shn3 inh set2 – reduces Shn3 3'UTR luciferase signal in osteoblasts; inhibition, % at 12.5 µM; actives 0.52% (n = 360,000); Clone20 osteoblast Shn3 3'UTR firefly luciferase, 24 h; AID 588674;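 active means mean inhibition of at least 75% with every replicate also reaching 75%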
# Mdm2 MdmX PPI – disrupts the human Mdm2-MdmX interaction; SaOS-2 split-luciferase Mdm2/MdmX complementation, luminescence; inhibition, % at 8 µM; actives 3% (n = 330,000); O15151+Q00987;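 active means inhibition of at least 50% at 8 µM in the primary screen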
# Target sequence (O15151 whole entry, looked up): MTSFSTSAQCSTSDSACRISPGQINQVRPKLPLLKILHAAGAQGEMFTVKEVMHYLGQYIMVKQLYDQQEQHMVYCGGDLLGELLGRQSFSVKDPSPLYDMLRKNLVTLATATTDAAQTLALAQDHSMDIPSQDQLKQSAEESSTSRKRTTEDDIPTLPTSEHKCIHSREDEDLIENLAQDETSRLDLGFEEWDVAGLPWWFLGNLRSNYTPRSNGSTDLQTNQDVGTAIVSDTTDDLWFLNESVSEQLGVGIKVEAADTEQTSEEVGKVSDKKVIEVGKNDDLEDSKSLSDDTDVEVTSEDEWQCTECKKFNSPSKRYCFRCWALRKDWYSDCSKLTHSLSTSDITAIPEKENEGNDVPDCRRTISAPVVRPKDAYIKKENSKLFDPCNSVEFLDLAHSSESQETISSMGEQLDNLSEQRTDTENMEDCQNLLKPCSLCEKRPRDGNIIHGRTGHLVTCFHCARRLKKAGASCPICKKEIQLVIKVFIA
# Target sequence (Q00987 whole entry, looked up): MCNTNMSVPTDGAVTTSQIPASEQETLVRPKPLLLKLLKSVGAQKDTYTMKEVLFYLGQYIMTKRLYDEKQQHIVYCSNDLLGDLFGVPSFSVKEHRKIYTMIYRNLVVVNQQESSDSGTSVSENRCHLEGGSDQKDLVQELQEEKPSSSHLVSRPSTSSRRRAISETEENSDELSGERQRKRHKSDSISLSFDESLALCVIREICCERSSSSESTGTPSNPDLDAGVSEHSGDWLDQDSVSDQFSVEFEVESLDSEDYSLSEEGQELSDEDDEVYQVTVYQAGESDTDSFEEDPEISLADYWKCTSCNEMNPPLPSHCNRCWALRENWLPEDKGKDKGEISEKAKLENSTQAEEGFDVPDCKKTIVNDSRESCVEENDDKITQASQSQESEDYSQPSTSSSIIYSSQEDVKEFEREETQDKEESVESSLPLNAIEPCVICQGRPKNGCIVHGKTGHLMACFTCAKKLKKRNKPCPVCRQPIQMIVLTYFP
# Jurkat NFkB inh – inhibitors of the PMA/ionomycin-induced NF-kB reporter in Jurkat cells | AID 435003 | PMA/ionomycin-induced NF-kB luciferase reporter, luminescence | inhibition, % at 4 µM | actives 0.53% (n = 330,000); in the data active means inhibition above about 50%
# Mdm2 MdmX conf – confirmation of human Mdm2/MdmX interaction inhibitors; inhibition, % at 8 µM; Mdm2-MdmX binding, luminescent assay; shares compounds with Mdm2 MdmX PPI; actives 55% (n = 10,000); in the data active means inhibition above about 40%
# Full FLuc ctr – counter-screen for Mdm2/MdmX inhibitors: full-length luciferase; actives 77% (n = 6,200); SaOS-2 full-length luciferase counterscreen, luminescence; shares compounds with Mdm2 MdmX PPI; inhibition, % at 8 µM; AID 504607;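 active means mean inhibition at 8 µM reaching about 37%, which flags the compound as non-specific, limit read from the data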;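 further: p53-null SaOS-2 cells with luciferase driven by a doxycycline-inducible promoter; compound on cells about two nights before reading with doxycycline added after day one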
# Hits are given with their value; – = inactive; · = no result shown.
SMILES,697 NFkB inh,Gli-Sufu antag,Shn3 inh set2,Mdm2 MdmX PPI,Jurkat NFkB inh,Mdm2 MdmX conf,Full FLuc ctr
Nc1nc(N)nc(-c2cc(O)ccc2O)n1,–,–,–,88,–,95,55
O=C(ONC1=NCCCCC1)c1cccc([N+](=O)[O-])c1,–,–,–,56,–,–,·
COc1cccc(-c2ccc(-c3noc(-c4ccccc4F)n3)c(OC)n2)c1,–,–,–,–,–,·,·
O=C(CCN1C(=O)/C(=C/c2ccccc2Cl)SC1=S)NCCc1ccc(O)cc1,–,–,–,78,–,–,48
O=C(Nc1ccc(Oc2ccc(NC(=O)Nc3ccc([N+](=O)[O-])cc3)cc2)cc1)Nc1ccc([N+](=O)[O-])cc1,–,–,–,95.2,–,66.4,76.0
Cc1c(NC(=O)CCc2ccccc2)cccc1[N+](=O)[O-],–,–,–,–,–,·,·
CCn1c(=O)c(C(=O)NNC(=O)c2ccccc2)c(O)c2ccccc21,–,–,–,–,–,43,54
CNS(=O)(=O)c1ccc(C(=O)NCC(=O)NC(C)c2cccs2)cc1 (stereo not given),–,–,–,–,–,·,·
Cc1nc2ccccc2c2oc(C(=O)N3CCN(C(=O)c4ccco4)CC3)cc12,–,–,–,–,–,·,·
O=C(NCCS(=O)(=O)N1CCN(c2ccccc2)CC1)c1ccccc1F,–,–,–,–,–,·,·
COC(=O)C1=C(C)N(Cc2ccccc2)C(=NCc2cccc(C(F)(F)F)c2)N[C@H]1c1cccc(F)c1,–,–,–,95.3,–,72.5,39.8
Cc1cccc(NC(=S)N=Nc2c(O)[nH]c3ccccc23)c1,–,–,–,53.7,–,–,56.6
CCN(CC)c1ccc(/C=N/n2nnnc2N)c(O)c1,–,–,–,–,–,·,·
CCN1C(=O)c2ccccc2Sc2ccc(C(=O)NCCCN3CCCCC3)cc21,–,–,–,51,–,–,·
COc1cc(NC(=O)C2CC(c3c(F)cccc3Cl)=NO2)c(OC)cc1Cl (stereo not given),–,–,–,–,–,·,·
COC(=O)c1cc(S(=O)(=O)C(C)C)c(S(C)=O)s1 (stereo not given),–,–,·,51,–,–,39
CC(C)(C)OC(=O)NCCc1nnc(S(=O)(=O)Cc2ccc(Cl)cc2Cl)o1,–,–,–,77,–,59,–
CCC(C)Nc1ccc(NC(C)CC)cc1 (stereo not given),–,–,89,97,–,68,–
CC(=O)c1cccc(NC(=O)c2cccc3ccccc23)c1,–,–,–,–,–,·,·
COc1ccc(N(CC(=O)NC2CCCC2)C(=O)c2ccc(C)s2)cc1OC,–,–,–,–,–,·,·
COC(=O)C1=C(C)N(c2ccc(Cl)c(Cl)c2)C(=O)C1,–,–,–,96.9,–,–,·
CCN(CC)CCNC1=NCCn2c1cc1cc(OC)ccc12,–,–,–,64,–,64,68
COc1ccc(NC(=O)c2cc(-c3ccc4c(c3)OCO4)on2)cc1OC,–,–,–,67.9,–,44.8,97.1
Cc1ccccc1S(=O)(=O)N(C)C[C@@H]1OCc2cn(nn2)CCCC(=O)N([C@H](C)CO)C[C@H]1C,·,·,–,·,·,·,·
Cc1ccc(OCC(O)Cn2c(=N)n(Cc3ccccc3)c3ccccc32)cc1 (stereo not given),–,–,81,67,–,52,49
SMILES,697 NFkB inh,Gli-Sufu antag,Shn3 inh set2,Mdm2 MdmX PPI,Jurkat NFkB inh,Mdm2 MdmX conf,Full FLuc ctr
COc1ccc(NC(=O)c2oc3ccc(S(=O)(=O)N4CCC5(CC4)OCCO5)cc3c2C)cc1,–,–,–,71,–,–,·
CC(=O)c1c(C)[nH]c(C(=O)OCc2csc(CC(=O)Nc3ccccc3C)n2)c1C,–,–,–,51,–,–,·
CN(C)c1ccc(C(=O)N/N=C/c2cc(Br)cc(Br)c2O)cc1,–,–,·,80,–,86,54
Oc1ccc(-c2nc(-c3ccc(F)cc3)c(-c3ccncc3)[nH]2)cc1,–,–,–,78.9,–,–,75.5
N#CC1=C(N)C(C#N)(C#N)C(c2cccnc2)C2CC(c3ccccc3)CC=C12 (stereo not given),–,–,–,62,–,61,–
CCc1nnc(NC(=O)CSc2nc(-c3ccccc3)nc3ccccc23)s1,–,–,–,78,–,50,90

# Bioassay records (PubChem)
